Results filed as inconclusive are left out. A call without a number means that no potency is given here. Activity calls are given as the source filed them. Unless noted, calls come from the whole dose curve; as a rule, active = well fitted curve in the direction sought with a large enough effect; inconclusive = small, poorly fitted or top-dose-only effect, or another doubt; inactive = no such curve, though single readings can be large; an effect the other way counts as inactive or inconclusive.
Tests used:
[1] = Cell Viability - LYMP2-010 (AID 981); note: nearly all actives have a fitted effect of over 55% in size
Method in brief: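 This 24 hr viability screen uses LYMP2-010 lymphoblastoid cells, quantifies ATP via luciferase luminescence, and derives AC50 from Hill fits of qHTS concentration-response data.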

[2] = Cell Viability - LYMP2-012 (AID 982);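 note: cellular ATP by luciferase luminescence where a drop means cytotoxicity; cells exposed to compound for one day before reading; nearly all actives have a fitted effect of over 55% in size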
[3] = Cell Viability - LYMP2-014 (AID 983);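 note: cells exposed to compound for 24 h at 37 °C; nearly all actives have a fitted effect of over 50% in size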
Method in brief: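 Quantitative HTS in lymphoblastoid cells: 24 hr compound exposure, then CellTiter-Glo ATP luminescence. Positive control was tetraoctylammonium bromide, 6.4pM to 92 uM.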

[4] = Cell Viability - LYMP2-016 (AID 984); note: nearly all actives have a fitted effect of over 55% in size
Method in brief: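 Human lymphoblastoid cells (LYMP2-016), 2500/well in complete medium, preincubated 5 hr at 37 C, then compound-treated 24 hr at 37 C. Intracellular ATP read by CellTiter-Glo luminescence after 30 min at room temperature; AC50 from Hill-equation concentration-response fits.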

[5] = Cell Viability - LYMP2-018 (AID 985); note: nearly all actives have a fitted effect of over 50% in size
Method in brief: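 In this qHTS viability assay, cells are treated for 24 hr and cellular ATP is quantified by luciferase-based luminescence, with tetraoctylammonium bromide as positive control.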

[6] = Cell Viability - LYMP2-020 (AID 986);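 note: cells exposed to compound for 24 h at 37 °C; nearly all actives have a fitted effect of over 55% in size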
Method in brief: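 Cells at 2500 per well receive a 24 hr compound exposure at 37 C. Viability is measured as ATP-dependent luciferase luminescence, with AC50 modeled from qHTS concentration-response curves.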

[7] = Cell Viability - LYMP2-022 (AID 987); note: nearly all actives have a fitted effect of over 55% in size
Method in brief: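 In this qHTS cytotoxicity screen, compound titrations were incubated 24 hr at 37 C with human lymphoblastoid cells in complete medium. Luciferase-based ATP luminescence provided the viability signal.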

[8] = Cell Viability - LYMP2-024 (AID 988); note: nearly all actives have a fitted effect of over 60% in size
Method in brief: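 Cells at 2500 per well received compound for 24 hr after a 5 hr settling period. Viability was scored by CellTiter-Glo luminescence, with AC50 from Hill fits.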

[9] = Cell Viability - LYMP2-026 (AID 989);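 note: cells exposed to compound for 24 h at 37 °C; nearly all actives have a fitted effect of over 50% in size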
Method in brief: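 Acute toxicity screen in complete culture medium, with 24 hr compound exposure at 37 C. Viability read as cellular ATP via luciferase reaction, with tetraoctylammonium bromide (6.4pM to 92 uM) as positive control.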

[10] = Cell Viability - LYMP1-002 - Assay at 24 hr (AID 993)
Method in brief: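 Viability was judged from intracellular ATP using a luciferase read-out, following a 24-hour compound incubation at 37 C of lymphoblastoid cells seeded at 2500 per well. Concentration-response data were fitted to the Hill equation for AC50.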

[11] = Cell Viability - LYMP1-002 - Assay at 40 hr (AID 994); note: nearly all actives have a fitted effect of over 60% in size
Method in brief: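 Concentration-dependent ATP loss after 40 hr treatment at 37 C defined toxicity; AC50 values were obtained by fitting the standard Hill equation.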

[12] = qHTS for differential inhibitors of proliferation of Plasmodium falciparum line 7G8 (AID 1815);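 note: parasite growth measured after three days of incubation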; note: potency is the fitted concentration of half-maximal effect
[13] = qHTS for differential inhibitors of proliferation of Plasmodium falciparum line GB4 (AID 1816); conditions: Potency: Plasmodium falciparum GB4 proliferation inhibition;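 note: parasite growth measured after 72 h incubation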; note: potency is the fitted concentration of half-maximal effect
[14] = molecular target: alpha-glucosidase (Oryza sativa, rice) (UniProt Q653V4); experiment: Counterscreen for Glucocerebrosidase Inhibitors: qHTS Assay for Rice alpha-Glucosidase at pH 5.0 (AID 997)
Method in brief: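 Endpoint fluorogenic assay at pH 5.0: compounds (0.7 nM to 77 uM) titrated against 4 nM rice enzyme and 400 uM 4-MU-alpha-glucoside for 20 min at room temperature; NaOH/glycine stop, read ex 365/em 440 nm, Hill-fitted AC50.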

[15] = molecular target: Alpha-galactosidase (Coffea arabica) (UniProt Q42656); experiment: Counterscreen for Glucocerebrosidase Inhibitors: qHTS Assay for Coffee Bean alpha-Galactosidase at pH 5.9 (AID 998)
Chain of Alpha-galactosidase (Coffea arabica) (Q42656 whole entry, looked up): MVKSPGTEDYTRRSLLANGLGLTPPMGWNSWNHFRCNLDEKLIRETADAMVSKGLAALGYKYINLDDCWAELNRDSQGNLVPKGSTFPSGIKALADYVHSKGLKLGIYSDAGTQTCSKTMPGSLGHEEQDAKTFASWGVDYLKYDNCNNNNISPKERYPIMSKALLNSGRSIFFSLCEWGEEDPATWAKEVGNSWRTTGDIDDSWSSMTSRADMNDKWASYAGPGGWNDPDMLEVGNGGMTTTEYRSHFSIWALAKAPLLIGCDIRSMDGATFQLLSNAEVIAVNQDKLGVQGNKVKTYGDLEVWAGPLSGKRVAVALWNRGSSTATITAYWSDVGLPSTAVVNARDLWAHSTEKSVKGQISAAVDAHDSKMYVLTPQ
Method in brief: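 Enzyme 2 nM + cpd (0.7 nM–77 uM titration) + 4-MU-alpha-Gal 80 uM, pH 5.9 citrate/Tween-20, RT 20 min, NaOH/glycine stop pH 10, fluor 365/440. Normalized to no-enzyme and full-activity controls; Hill-fit AC50.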

[16] = Validation of Assay for Modulators of Lamin A Splicing (AID 1459; active = well fitted curve in the direction sought with a large enough effect in the signal ratio; the % refers to the signal ratio;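 note: cells exposed to compound for two days before reading; ratio rise marks activators and ratio drop marks inhibitors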)
Method in brief: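 S3 HeLa cells stably expressing a lamin A-EGFP splicing minigene and DsRed2 were seeded at 600 cells/well in Opti-MEM with 2% FBS, pin-dosed, and incubated 48 hrs at 37 °C, 5% CO2. Laser-scanning cytometry (488 nm) gave GFP/RFP total intensity ratio.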

[17] = molecular target: Endonuclease 4 (Escherichia coli (strain K12)) (UniProt P0A6C1); experiment: Counterscreen for APE1 Inhibitors: qHTS Validation Assay for Inhibitors of Endonuclease IV (AID 1708)
Method in brief: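 Read-out: fluorescence rise (ex 525/em 598 nm) from incision of a TAMRA/BHQ-2 double-stranded THF abasic-site substrate (50 nM), measured kinetically; third-minus-first read difference gave reaction progress. Enzyme 2 nM.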

[18] = molecular target: DNA repair nuclease/redox regulator APEX1 (Homo sapiens) (UniProt P27695); experiment: qHTS Validation Assay for Inhibitors of the Human Apurinic/apyrimidinic Endonuclease 1 (APE1) (AID 1705;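 note: TAMRA fluorescence gain over two minutes as APE1 cuts a quenched THF abasic duplex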)
Chain of DNA repair nuclease/redox regulator APEX1 (Homo sapiens) (P27695 whole entry, looked up): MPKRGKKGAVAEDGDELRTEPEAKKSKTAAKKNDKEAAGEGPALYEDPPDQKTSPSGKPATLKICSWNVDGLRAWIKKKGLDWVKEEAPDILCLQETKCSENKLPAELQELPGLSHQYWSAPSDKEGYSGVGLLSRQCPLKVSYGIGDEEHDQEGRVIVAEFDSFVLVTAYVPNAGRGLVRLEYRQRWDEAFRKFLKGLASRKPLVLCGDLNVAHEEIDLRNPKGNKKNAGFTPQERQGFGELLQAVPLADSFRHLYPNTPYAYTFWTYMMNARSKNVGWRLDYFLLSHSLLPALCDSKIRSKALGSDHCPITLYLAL
Method in brief: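 Human APE1 was preincubated with compound for 15 min at room temperature, then 50 nM (final) THF-abasic double-stranded DNA substrate bearing 5'-TAMRA and 3'-BHQ-2 was added. Incision-driven fluorescence rise (ex 525/em 598 nm) was read kinetically.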

[19] = qHTS Assay for Lipid Storage Modulators (AID 1519; calls by dose curve); conditions: Drosophila S3 cells, BODIPY lipid droplet/cell ratio, laser cytometry, cells loaded with oleic acid
Method in brief: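 Cells seeded at 5,000 per well were treated with compounds over a concentration series and loaded with oleic acid (400 uM, as added). Lipid droplet fluorescence (488 nm excitation, 500-530 nm channel) was read by laser-scanning cytometry and normalized to 20 uM Triacsin C.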

## C=CC(=O)NCNC(=O)C=C
[1]
  Potency: inactive
[2]
  Potency: inactive
[3]
  Potency: inactive
[4]
  Potency: inactive
[5]
  Potency: inactive
[6]
  Potency: inactive
[7]
  Potency: inactive
[8]
  Potency: inactive
[9]
  Potency: inactive
[10]
  Potency: inactive
[11]
  Potency: inactive

## CC[C@H](CO)Nc1nc(NCc2ccccc2)c2ncn(C(C)C)c2n1
[12]
  Potency: 5.01 µM (active)
[13]
  Potency: 6.31 µM (active)

## Clc1cnc(Oc2ccc(Oc3ncc(Cl)cc3Cl)cc2)c(Cl)c1
[14]
  outcome: inactive
[15]
  outcome: inactive
[16]
  outcome: inactive
[17]
  Potency: inactive
[13]
  Potency: inactive

## NC(CP(=O)(O)O)C(=O)O (stereo unspecified)
[16]
  outcome: inactive
[17]
  Potency: inactive
[12]
  Potency: inactive
[13]
  Potency: inactive

## CCCN(CCC)C1CCc2ccc(O)cc2C1 (stereo unspecified)
[16]
  outcome: inactive
[18]
  Potency: inactive
[12]
  Potency: 8.91 µM (active)
[13]
  Potency: 11.2 µM (active)

## O=C(O)COc1ccccc1
[1]
  Potency: inactive
[2]
  Potency: inactive
[3]
  Potency: inactive
[4]
  Potency: inactive
[5]
  Potency: inactive
[6]
  Potency: inactive
[7]
  Potency: inactive
[8]
  Potency: inactive
[9]
  Potency: inactive
[10]
  Potency: inactive
[11]
  Potency: inactive

## O=c1cccc2n1CC1CNC[C@H]2C1
[19]; at 25.7 µM (top of the series)
  activity change, negative = inhibition: -2.83% (inactive)
[19]; measured here: cell count channel max response
  max response: -1.29%
[19]; measured here: lipid channel max response
  max response: -2.58%

## COc1ccc2c(c[n+](C)c3c4cc5c(cc4ccc23)OCO5)c1OC
[14]
  outcome: inactive
[15]
  outcome: inactive
[18]
  Potency: inactive
[17]
  Potency: inactive
[12]
  Potency: 14.1 µM (active)
[13]
  Potency: 14.1 µM (active)

From PubChem BioAssay (NCATS)
